Assay results taken from PubChem BioAssay (NCATS).
Results filed as inconclusive are left out. This is one part of the list. Calls of active or inactive are those of the source. Calls follow the shape of the dose curve; as a rule, active = well fitted curve in the direction sought with a large enough effect; inconclusive = small, poorly fitted or top-dose-only effect, or another doubt; inactive = no such curve, though single readings can be large; an effect the other way counts as inactive or inconclusive.

Columns and labels:
[1] = target: Furin (Homo sapiens) (UniProt P09958); test: Furin counterscreen qHTS for Zika virus inhibitors (AID 1347149); also: nearly all actives have a fitted effect of over 70% in size; also: potency is read from the fitted curve at half-maximal effect
Furin (Homo sapiens), sequence (P09958 whole entry, looked up): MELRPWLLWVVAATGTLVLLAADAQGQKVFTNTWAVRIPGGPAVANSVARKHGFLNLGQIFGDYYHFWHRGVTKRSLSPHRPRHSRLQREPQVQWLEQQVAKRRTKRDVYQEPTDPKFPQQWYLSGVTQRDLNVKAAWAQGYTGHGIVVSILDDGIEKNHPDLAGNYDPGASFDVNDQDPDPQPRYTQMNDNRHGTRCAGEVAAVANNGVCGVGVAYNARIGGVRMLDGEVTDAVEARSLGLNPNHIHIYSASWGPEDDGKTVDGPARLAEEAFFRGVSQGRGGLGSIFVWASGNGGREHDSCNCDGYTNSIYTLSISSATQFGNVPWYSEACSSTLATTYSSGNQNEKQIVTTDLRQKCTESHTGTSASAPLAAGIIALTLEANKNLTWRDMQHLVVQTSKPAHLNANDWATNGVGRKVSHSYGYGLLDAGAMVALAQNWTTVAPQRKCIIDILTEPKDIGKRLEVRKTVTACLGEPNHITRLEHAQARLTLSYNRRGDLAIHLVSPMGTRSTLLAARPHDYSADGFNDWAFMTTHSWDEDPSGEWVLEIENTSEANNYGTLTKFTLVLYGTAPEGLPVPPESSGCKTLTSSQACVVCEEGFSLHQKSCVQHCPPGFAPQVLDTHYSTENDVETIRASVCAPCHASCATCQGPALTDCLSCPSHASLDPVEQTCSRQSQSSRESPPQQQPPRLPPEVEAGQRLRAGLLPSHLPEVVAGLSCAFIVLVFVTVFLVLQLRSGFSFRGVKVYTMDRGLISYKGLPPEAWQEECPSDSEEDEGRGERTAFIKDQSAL
Method in brief: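 Fluorogenic cleavage of BOC-RVRR-AMC (2 microM final, Km ~15 µM) was monitored (ex 340, em 450 nm) at 37C after 15 min RT preincubation of 5 nM furin with compounds in HEPES pH 7.0 buffer with CaCl2 and Triton X-100. Percent inhibition was fitted to a 4-parameter Hill curve.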

[2] = Confirmatory screen GU Rhodamine qHTS for Zika virus inhibitors qHTS (AID 1347157); also: nearly all actives have a fitted effect of over 70% in size; also: potency is read from the fitted curve at half-maximal effect
Method in brief: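 Compounds, tested up to 114 microM, were incubated for 15 minutes with 25 nM unlinked NS2B-NS3 protease at pH 8.0. Cleavage of 1.5 microM Rhodamine110 substrate was then followed by fluorescence for 15 minutes.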

[3] = Confirmatory screen NINDS Rhodamine qHTS for Zika virus inhibitors (AID 1347161); also: nearly all actives have a fitted effect of over 60% in size; also: potency is read from the fitted curve at half-maximal effect
Method in brief: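 Aprotinin served as in-plate control. Conditions: 25 nM linked NS2B-NS3, pH 8.0 Tris buffer, titrated compounds, 15 min preincubation and 15 min reaction with 1.5 microM Rhod110 substrate at room temperature.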

[4] = ZIKV-mCherry secondary qHTS for Zika virus inhibitors (AID 1347158); also: top concentration of the series differs between compounds
Method in brief: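 After overnight seeding at 37 °C, Vero cells receive compound and then ZIKV-mCherry (MOI 1). Following 48-72 h infection, cells are fixed, counterstained with Hoechst, and imaged; percent infected cells is derived from an mCherry intensity cut-off of 450 RFU.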

[5] = tested on: Zika virus NS2B-NS3 protease (linked); test: 384 well plate NINDS AMC confirmatory qHTS for Zika virus inhibitors (AID 1347163); also: nearly all actives have a fitted effect of over 50% in size; also: potency is read from the fitted curve at half-maximal effect
Method in brief: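 Linked protease 5/30/60 nM final; cpds up to 1 mM final, ~15 min preinc. Substrate Ac-VKTGKR-AMC 30 microM final. RT, dark, 25 min; FI ex 355/em 460; normalized to no-enzyme/no-inhibitor ctrls.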

[6] = tested on: Zika virus NS2B-NS3 protease (linked construct); test: 384 well plate NINDS Rhodamine confirmatory qHTS for Zika virus inhibitors (AID 1347164);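 also: fluorescence from protease cleavage of Ac-LKRR-rhodamine 110 substrate; potency is read from the fitted curve at half-maximal effect; nearly all actives have a fitted effect of over 65% in size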
Method in brief: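 Linked protease at a final 5 nM, 30 nM or 60 nM was preincubated ~15 min with compounds, then given 10 microM Ac-LKRR-Rhodamine 110. Fluorescence (ex 485/em 538 nm) after 25 min in the dark at room temperature.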

[7] = Tertiary RLuc qRT-PCR qHTS assay for Zika virus inhibitors (AID 1347169); also: top concentration of the series differs between compounds; nearly all actives have a fitted effect of over 55% in size
Method in brief: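 Vero cells (1,000 per well) plated overnight at 37 degrees C, treated with compound in DMSO, then infected with recombinant ZIKV-RLuc (Cambodian) at MOI 1-2 for 48-72 hrs. Live-cell Renilla luciferase substrate added; luminescence read after 1-1.5 hrs.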

[8] = target: DNA repair nuclease/redox regulator APEX1 (Homo sapiens) (UniProt P27695); test: Confirmation qHTS Assay for Inhibitors of the Human Apurinic/apyrimidinic Endonuclease 1 (APE1) (AID 2572); details: purified APE1, fluorogenic abasic-site DNA cleavage; also: potency is read from the fitted curve at half-maximal effect; nearly all actives have a fitted effect of over 30% in size
DNA repair nuclease/redox regulator APEX1 (Homo sapiens), sequence (P27695 whole entry, looked up): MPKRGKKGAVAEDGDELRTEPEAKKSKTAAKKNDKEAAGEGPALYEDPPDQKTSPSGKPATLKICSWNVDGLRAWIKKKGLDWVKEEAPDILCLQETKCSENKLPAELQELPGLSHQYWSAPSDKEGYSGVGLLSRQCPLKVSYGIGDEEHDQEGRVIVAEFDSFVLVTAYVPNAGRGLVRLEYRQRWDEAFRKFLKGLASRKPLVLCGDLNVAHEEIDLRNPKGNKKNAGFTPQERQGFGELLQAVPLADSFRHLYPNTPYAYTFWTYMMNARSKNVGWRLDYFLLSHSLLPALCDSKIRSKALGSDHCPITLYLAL
Method in brief: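 Readout: kinetic fluorescence (Ex 525, Em 598 nm) from APE1 incision of a 5'-TAMRA, 3'-BHQ-2 duplex containing a THF abasic site at 50 nM final. Compound preincubation 15 min, room temperature.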

[9] = target: DNA repair nuclease/redox regulator APEX1 (Homo sapiens) (UniProt P27695); test: qHTS FP-Based Assay for Inhibitors of the Human Apurinic/apyrimidinic Endonuclease 1 (APE1) (AID 2573)
Text: The apurinic/apyrimidinic endonuclease APE1 is the primary mammalian enzyme responsible for the removal of abasic (or AP) sites in DNA and functions centrally in the base excision DNA repair (BER) pathway. […] Thus, targeting APE1 could improve the efficacy of current treatment paradigms by promoting selective sensitization or protection of diseased and normal cells, respectively.
In order to gain insight into the mode of action of confirmed APE1 inhibitors, we implemented a miniaturized fluorescence polarization assay designed to report on compounds which competitively displace ds-DNA substrate. The fluorescence polarization assay has been implemented in 384- and 1536-well format for binding of TAMRA-labeled double-stranded DNA probe not containing a quencher. The binding of protein to DNA is inhibited by ATA, a general inhibitor of APE1 activity.
See also related primary fluorogenic assay (AID 2517). […]
Three uL of enzyme were dispensed to 1536-well Greiner black solid bottom plates. […] The plates were immediately transferred into ViewLux High-throughput CCD imager (Perkin-Elmer) in order to measure the reaction progress in kinetic mode (three reads every 60 seconds) using 525 nm excitation and 598 nm emission fluorescence protocol. The fluorescence intensity difference between the third and the first time points was used to compute reaction progress.

[10] = Primary qHTS for small molecule stabilizers of the endoplasmic reticulum resident proteome: Secreted ER Calcium Modulated Protein (SERCaMP) assay (AID 1508630)
Method in brief: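 GLuc-SERCaMP-expressing SH-SY5Y cells, pretreated 16 h with compound, are challenged with thapsigargin to empty ER calcium stores; after 4 h, coelenterazine is added directly to the medium and luminescence is imaged.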

[11] = target: Tyrosyl-DNA phosphodiesterase 1 (Homo sapiens) (UniProt Q9NUW8); test: Confirmation Assay for Inhibitors of Tyrosyl-DNA Phosphodiesterase (TDP1) (AID 489007); details: recombinant human TDP1 enzymatic activity, dose-response; also: potency is read from the fitted curve at half-maximal effect; nearly all actives have a fitted effect of over 40% in size
Tyrosyl-DNA phosphodiesterase 1 (Homo sapiens), sequence (Q9NUW8 whole entry, looked up): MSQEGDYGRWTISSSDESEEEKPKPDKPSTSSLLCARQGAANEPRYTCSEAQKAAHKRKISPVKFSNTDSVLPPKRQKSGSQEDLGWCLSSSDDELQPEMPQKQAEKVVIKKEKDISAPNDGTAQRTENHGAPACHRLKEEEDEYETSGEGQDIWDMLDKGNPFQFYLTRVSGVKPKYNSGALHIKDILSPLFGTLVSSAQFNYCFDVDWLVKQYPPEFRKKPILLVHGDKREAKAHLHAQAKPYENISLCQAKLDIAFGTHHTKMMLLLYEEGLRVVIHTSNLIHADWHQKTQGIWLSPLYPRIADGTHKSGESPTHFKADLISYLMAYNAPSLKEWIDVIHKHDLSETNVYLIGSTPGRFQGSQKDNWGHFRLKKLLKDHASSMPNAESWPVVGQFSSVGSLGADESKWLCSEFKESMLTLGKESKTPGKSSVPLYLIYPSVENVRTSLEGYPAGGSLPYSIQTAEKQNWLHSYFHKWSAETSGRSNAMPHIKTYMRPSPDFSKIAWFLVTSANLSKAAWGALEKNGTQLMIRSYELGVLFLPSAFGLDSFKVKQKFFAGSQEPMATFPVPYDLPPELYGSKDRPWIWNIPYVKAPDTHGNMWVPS
Method in brief: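 Confirmation of primary-screen follow-ups in a qHTS format. Substrate cleavage by Tdp1 (1 nM) of a 3'-phosphotyrosine-FITC, 5'-biotin oligo (15 nM) was monitored as decreased AlphaScreen signal after a 5 min room-temperature reaction.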

Measured: Potency

COC(=O)C1=C(c2ccccc2)c2ccccc2S(=O)(=O)N1CC(=O)Nc1ccccc1C(F)(F)F
inactive: [1] | [2] | [3]

Cc1ccc(-c2nnc(Nc3ccc(O)cc3)c3ccccc23)cc1S(=O)(=O)NCc1nc2ccccc2[nH]1
inactive: [1] | [2] | [3]

CCOC(=O)c1ccc(NC(=O)c2ccc3c(c2)CCN3S(=O)(=O)c2ccc(Cl)cc2)cc1
inactive: [1] | [2] | [3]

O=C(O)c1cc(-n2c(/C=C\c3ccc(F)cc3)nc3ccccc3c2=O)ccc1Cl
inactive: [1] | [4] | [7]
active: [2] 39.8 µM | [5] 200 µM | [6] 141 µM

O=c1c(O)c(Br)ccc2c(Br)c(O)c(O)c(O)c12
active: [8] 0.316 µM | [1] 23.5 µM | [2] 39.8 µM | [5] 158 µM | [6] 89.1 µM
inactive: [9] | [4] | [7] | [10]

O=C(Nc1ccccc1)c1ccc2c(O)c(S(=O)(=O)c3ccc(Cl)cc3)c(=O)[nH]c2c1
inactive: [1] | [4] | [7]
active: [2] 22.4 µM | [3] 14.1 µM | [5] 398 µM

Cc1ccc(C(=O)Nc2ccc(C(=O)OCc3cc(=O)n4nc(C5CC5)sc4n3)cc2)cc1
inactive: [1] | [2]

Cc1csc2nc(COC(=O)c3ccc(NC(=O)c4ccccc4Br)cc3)cc(=O)n12
active: [1] 59.1 µM
inactive: [2] | [3]

O=C(O)CSc1nc2ccc(NC(=O)COc3ccc(Cl)cc3)cc2s1
active: [11] 11.2 µM | [2] 31.6 µM | [3] 20 µM | [5] 25.1 µM | [6] 28.2 µM
inactive: [1] | [4] | [7]

O=C(Nc1c(C(=O)O)oc2ccccc12)c1ccc(C(F)(F)F)cc1
active: [2] 15.8 µM | [3] 25.1 µM | [5] 316 µM | [6] 100 µM
inactive: [1] | [4]

COC(=O)c1ccccc1NC(=O)CSc1nc(-c2ccccc2)cc(C(F)(F)F)n1
inactive: [1] | [2] | [3]

Cc1ccc(NC(=O)c2ccc3c(O)c(S(=O)(=O)c4ccc(Cl)cc4)c(=O)[nH]c3c2)cc1
inactive: [1] | [4] | [7]
active: [2] 22.4 µM | [5] 251 µM | [6] 35.5 µM

Cc1ccc2nc(-c3ccc(N=Nc4cc(S(=O)(=O)O)c5ccccc5c4O)cc3)sc2c1S(=O)(=O)O
active: [1] 59.1 µM | [2] 3.16 µM | [3] 2.82 µM | [6] 15.8 µM
inactive: [4] | [5] | [7]
